Test [1] can be described thus: viability loss in pontine glioma line – cell-based, SU-DIPG-XIII, MIPE4.0, CellTiter-Glo, qHTS, dose response (AID 1347061; cut-off not given, nearly all actives have AC50 up to about 37 µM;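 also: cells exposed to compound for 48 hours before readout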). Particulars: CellTiter-Glo ATP luminescence. On the technique in general: ATP-based viability assays read luminescence as a measure of living cells.
The nature of test [2]: viability loss in pontine glioma line – cell-based, JHH-DIPG-1, MIPE4.0, CellTiter-Glo, qHTS, dose response (AID 1347062; cut-off not given, nearly all actives have AC50 up to about 27 µM;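 as to AC50: cells exposed to compound for two days before readout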). Particulars: JHH-DIPG-1 viability, CellTiter-Glo ATP luminescence.
A short description of test [3]: viability loss in pontine glioma line – cell-based, SU-DIPG-IV, MIPE4.0, CellTiter-Glo, qHTS, dose response (AID 1347063).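 Also: compound exposure lasted 48 hours before the viability readout.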 The note with it: CellTiter-Glo ATP luminescence.
Test [4] can be described thus: growth inhibition of DIPG cells – cell-based, MIPE4.0 library, CellTiter-Glo luminescence, qHTS (AID 1347066).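 Also: cells exposed to compound for 48 hours before readout.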 Particulars: SU-DIPG-VI viability, CellTiter-Glo ATP luminescence.
A short description of test [5]: viability loss in pontine glioma line – cell-based, SU-DIPG-XXV, MIPE5.0, CellTiter-Glo, qHTS, dose response (AID 1347065; cut-off not given, nearly all actives have AC50 up to about 26 µM;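 also: cells exposed to compound for 48 hours before ATP readout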). Particulars: CellTiter-Glo ATP luminescence.
Test [6] is described as follows: JHH-DIPG-1 glioma cell viability, MIPE5.0 library, CellTiter-Glo luminescence, qHTS (AID 1347067; cut-off not given, nearly all actives have AC50 up to about 26 µM;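 also: cells exposed to compound for 48 hours before readout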). The note with it: JHH-DIPG-1 glioma viability, CellTiter-Glo ATP luminescence.
Test [7] can be described thus: viability loss in pontine glioma line – cell-based, SU-DIPG-XIII, MIPE5.0, CellTiter-Glo, qHTS, dose response (AID 1347064; cut-off not given, nearly all actives have AC50 up to about 23 µM). Particulars: CellTiter-Glo ATP luminescence.
The nature of test [8]: growth inhibition of DIPG cells – cell-based, MIPE5.0 library, qHTS (AID 1347068; cut-off not given, nearly all actives have IC50 up to about 30 µM). The note with it: SU-DIPG-XXV viability.
Test [9] in a line: viability loss with induced miR-34 in A549 – imaging, A549 dox-inducible miR-34, nuclei and caspase counts, primary screen (AID 1347080;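 active = compounds whose cell count with miR-34 switched on is under 0.7 times the count with it off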). The note with it: A549 miR-34 inducible, Hoechst nuclei count, 48 h.
Test [10] is described as follows: MELAS cybrid and Rieske KO viability enhancers – cell-based, MELAS cybrids, Rieske KO mouse fibroblasts, CellTiter-Glo, primary screen (AID 1508586;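 active = mean z-score across replicates of 1.96 or higher in either the MELAS or the Rieske mutant cell line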;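 also: z relative to plate mean and SD of compound and empty wells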). Particulars: low glucose.
Test [11] can be described thus: drug combination growth inhibition, ovarian cancer – cell-based, oncology-focused library, rucaparib conditional, profiling panel (AID 1508598;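 active = normalized viability below 100% at a tested concentration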). Particulars: patient-derived ovarian cancer cells, CellTiter-Glo viability, 144 h, stronger effect = lower value.
Setting [12] is: stronger effect = lower value, cell number ratio, induced over uninduced.
The mark [13] stands for this setting: measured here: relative caspase fold change +Dox/-Dox.
The mark [14] stands for this setting: measured here: total cells with miR-34 induction, stronger effect = lower value.
Setting [15] is: measured here: total cells without miR-34 induction.
The mark [16] stands for this setting: MELAS cybrid survival, CellTiter-Glo 48 h, stronger effect = higher value.
Setting [17] is: Rieske KO mouse fibroblast survival, CellTiter-Glo 72 h.

SMILES strings stand for the structures. Records with an inconclusive call do not appear. The source made the active and inactive calls. Unless noted, the limit is not given here; nearly all actives have AC50 up to about 30 µM.

For `CNc1ccc(C(=O)Oc2cc(ON[N+](=O)N(C)C)c([N+](=O)[O-])cc2C#N)cc1`, the compound was classed as inactive in test [1], in test [2], in test [3] and in test [4].

What is called AC50 is the midpoint of the concentration-response curve, whichever way the signal moves. With `O=C(C=CC#Cc1cccc(NS(=O)(=O)c2ccccc2)c1)NO`, the AC50 was 14.8 µM (active) in [1], 9.35 µM (active) in [2], 4.18 µM (active) in test [3] and 18.7 µM (active) in [4].

On to `CN(C)CCCNC(=O)c1ccc(-c2cc(O)c3ncccc3c2)cc1`, for which the outcome in [1], in test [2], in test [3], in [5] and in [6] was inactive.

Consider `OC[C@H]1O[C@@H](OCCc2ccc(O)cc2)[C@H](O)[C@@H](O)[C@@H]1O`, for which the compound was called inactive in [1], in test [2], in test [3] and in test [4].

For the compound `Cc1nc2c([nH]1)CCN(C(=O)c1ccc(NC(=O)c3ccccc3-c3ccccc3)cc1)c1ccccc1-2`, the call in test [1], in test [2], in [3], in test [7], in test [4] and in test [6] was inactive. The call in test [8] was inactive. The fold change was 0.926 (inactive) in test [9] (setting [12]) and 0.734 in [9] (setting [13]). Besides, the cell count was 8050 in [9] (setting [14]) and 8690 in [9] (setting [15]). Besides, the z-score is -0.466 (inactive) in [10] (setting [16]) and 0.668 in [10] (setting [17]).

As to `COc1ccc2cc([S+]([O-])Cc3ncc(C)c(OC)c3C)nc2c1`, the result in test [1], in test [2], in test [3] and in [4] was inactive.

`CCN1C[C@H](C)n2c(c(O)c3c(=O)n(Cc4ccc(F)c(Cl)c4)nc(C(=O)NC)c32)C1=O`: the outcome in [1], in test [2], in test [3] and in [4] was inactive.

`CCCCCNC(=O)N1CCC(CN(Cc2ccc(Cl)cc2)Cc2ccc([N+](=O)[O-])s2)C1` (stereo not given): the compound was called inactive in test [1] and in [2]. Moreover, the AC50 in test [3] is 23.5 µM (active); in test [5] it was 29.5 µM (active); in test [6] it was 23.5 µM (active).

In the case of `CCCCCCCCCCCCCC(=O)N[C@H](CO)[C@H](O)c1ccc([N+](=O)[O-])cc1`, in test [1], the call was inactive. In addition, the AC50 in [2] was 2.96 µM (active); in test [3] it was 4.69 µM (active); in [5], 18.6 µM (active). The fold change is 0.96 (inactive) in test [9] (setting [12]) and 0.781 in [9] (setting [13]). Besides, the cell count in test [9] (setting [14]) was determined as 6010; in test [9] (setting [15]), 6250.

As to `C[C@]12CC[C@H](O)CC1=CCC1C2CC[C@]2(C)C(n3cnc4ccccc43)=CCC12` (stereo not given in full), the outcome in test [1], in test [2], in test [3] and in [8] was inactive. Moreover, the AC50 in test [5] is 20.9 µM (active).

For the compound `CC(C)C(=O)Oc1ccc(CO)cc1[C@H](CCN(C(C)C)C(C)C)c1ccccc1`, the compound was called inactive in [1], in test [2], in [3] and in [4].

`O=C(O)C1=NC(C(=O)O)CC(/C=C/N2c3cc(O)c(OC4OC(CO)C(O)C(O)C4O)cc3CC2C(=O)O)=C1` (stereo not given): the call in test [1], in test [2], in [3] and in [4] was inactive.

What is called viability is a read-out of living cells in per cent, often relative to untreated cells. For `CC1COC2(CCN(c3nc(=O)c4cc(C(F)(F)F)cc([N+](=O)[O-])c4s3)CC2)O1` (stereo not given), the result in [1], in [2], in test [3], in test [5], in [4] and in test [6] was inactive. Moreover, the call in test [8] was inactive. The fold change was 0.872 (inactive) in [9] (setting [12]) and 0.894 in test [9] (setting [13]). Also, the cell count in test [9] (setting [14]) is 6990; in [9] (setting [15]), 8010. For the same compound, the z-score in test [10] (setting [16]) is -0.641 (inactive); in [10] (setting [17]) it was -0.174. For the same compound, the viability is 115% (inactive) in test [11] (at 0.000305 µM, OCI-C5x cells, with rucaparib 10 µM, 100% = cells with rucaparib alone); 107% (inactive) in test [11] (at 0.000305 µM, OCI-C5x cells, without rucaparib); 99.5% (active) in [11] (at 0.000305 µM, OCI-P5x cells, with rucaparib 20 µM, 100% = cells with rucaparib alone); 95.5% (active) in test [11] (at 0.000305 µM, OCI-P5x cells, without rucaparib); 134% (inactive) in test [11] (at 0.00122 µM, OCI-C5x cells, with rucaparib 10 µM, 100% = cells with rucaparib alone); 116% (inactive) in test [11] (at 0.00122 µM, OCI-C5x cells, without rucaparib). Further, the viability in [11] (at 0.00122 µM, OCI-P5x cells, with rucaparib 20 µM, 100% = cells with rucaparib alone) was 105% (inactive); in test [11] (at 0.00122 µM, OCI-P5x cells, without rucaparib), 94.9% (active); in test [11] (at 0.00488 µM, OCI-C5x cells, with rucaparib 10 µM, 100% = cells with rucaparib alone) it was 129% (inactive); in test [11] (at 0.00488 µM, OCI-C5x cells, without rucaparib) it was 119% (inactive); in [11] (at 0.00488 µM, OCI-P5x cells, with rucaparib 20 µM, 100% = cells with rucaparib alone), 102% (inactive); in test [11] (at 0.00488 µM, OCI-P5x cells, without rucaparib), 104% (inactive). Besides, the viability in test [11] (at 0.0195 µM, OCI-C5x cells, with rucaparib 10 µM, 100% = cells with rucaparib alone) was 126% (inactive); in test [11] (at 0.0195 µM, OCI-C5x cells, without rucaparib), 112% (inactive); in [11] (at 0.0195 µM, OCI-P5x cells, with rucaparib 20 µM, 100% = cells with rucaparib alone), 105% (inactive); in test [11] (at 0.0195 µM, OCI-P5x cells, without rucaparib) it was 106% (inactive); in test [11] (at 0.0781 µM, OCI-C5x cells, with rucaparib 10 µM, 100% = cells with rucaparib alone) it was 118% (inactive); in test [11] (at 0.0781 µM, OCI-C5x cells, without rucaparib), 116% (inactive). Also, the viability in test [11] (at 0.0781 µM, OCI-P5x cells, with rucaparib 20 µM, 100% = cells with rucaparib alone) was 107% (inactive); in test [11] (at 0.0781 µM, OCI-P5x cells, without rucaparib) it was 103% (inactive); in test [11] (at 0.313 µM, OCI-C5x cells, with rucaparib 10 µM, 100% = cells with rucaparib alone), 121% (inactive); in test [11] (at 0.313 µM, OCI-C5x cells, without rucaparib), 118% (inactive); in test [11] (at 0.313 µM, OCI-P5x cells, with rucaparib 20 µM, 100% = cells with rucaparib alone) it was 111% (inactive); in [11] (at 0.313 µM, OCI-P5x cells, without rucaparib), 108% (inactive). Moreover, the viability was 115% (inactive) in [11] (at 1.25 µM, OCI-C5x cells, with rucaparib 10 µM, 100% = cells with rucaparib alone); 130% (inactive) in test [11] (at 1.25 µM, OCI-C5x cells, without rucaparib); 102% (inactive) in test [11] (at 1.25 µM, OCI-P5x cells, with rucaparib 20 µM, 100% = cells with rucaparib alone); 108% (inactive) in test [11] (at 1.25 µM, OCI-P5x cells, without rucaparib); 122% (inactive) in test [11] (at 5 µM, OCI-C5x cells, with rucaparib 10 µM, 100% = cells with rucaparib alone); 121% (inactive) in test [11] (at 5 µM, OCI-C5x cells, without rucaparib). Further, the viability in [11] (at 5 µM, OCI-P5x cells, with rucaparib 20 µM, 100% = cells with rucaparib alone) is 108% (inactive); in [11] (at 5 µM, OCI-P5x cells, without rucaparib), 105% (inactive).

`Nc1ncnc2c1ncn2[C@@H]1O[C@@H](CO)[C@H](O)[C@@H]1O`: the outcome in test [1], in test [2], in test [3] and in [4] was inactive.

Take `Cc1cnn(C)c1C(=O)Nc1cc(Nc2ccc3c(/C=C/c4ccccn4)n[nH]c3c2)ccc1F`: the AC50 in test [1] is 13.2 µM (active); in test [2], 18.7 µM (active); in [3], 14.8 µM (active); in [4] it was 18.7 µM (active).

Turning to `Nc1n[nH]c2nnc(-c3c(-c4ccccc4)nn4ccccc34)cc12`, the AC50 was 20.9 µM (active) in test [1], 20.9 µM (active) in test [2], 0.209 µM (active) in [3] and 2.96 µM (active) in [4]. The outcome in test [5], in test [6] and in test [8] was inactive.

On to `CC(C)(C)OC(=O)N[C@H]1CCCCC/C=C\[C@@H]2C[C@@]2(C(=O)NS(=O)(=O)C2CC2)NC(=O)[C@@H]2C[C@@H](OC(=O)N3Cc4cccc(F)c4C3)CN2C1=O`, for which the compound was called inactive in test [1], in test [2], in test [3], in [7], in test [4] and in test [8].

With `C[C@H](NCc1ccc2c(c1)nc(NC(=O)c1ccc(-c3cn[nH]c3)s1)n2CCc1ccccc1)C(C)(C)C`, the AC50 in [1] was 2.96 µM (active); in test [2], 1.05 µM (active); in [3], 1.32 µM (active); in [4] it was 5.26 µM (active).

On to `C=C1C[C@@]2(O)O[C@@]3(C[C@H]2C(C)C)[C@@H](C)CC[C@@H]13`, for which the compound was classed as inactive in test [1], in test [2], in [3], in [7], in [4] and in test [8].

The values above are taken from PubChem BioAssay.
